Bioassay records from PubChem BioAssay.
KB-V1 MDR tox: kills drug-selected multidrug resistant KB-V1 cells. 3.4% of 400,000 active. Potency, µM (highest dose often 46.1 µM), usual class: cytotoxic. AID 1347076. KB-V1 MDR cells viability, CellTiter-Glo, 72 h; further: nearly all actives have a fitted effect of over 60% in size
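Luminescent ATP read-out (CellTiter-Glo, 10 min) measures survival of drug-selected KB-V1 MDR cells after 72 h, 37 degrees C compound exposure. Medium: phenol-red-free DMEM, 10% FBS. Values from fitted concentration-response curves.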
KB-3-1 cytotox: KB-3-1 parental cell cytotoxicity; 1.4% of 400,000 active; KB-3-1 viability, CellTiter-Glo ATP luminescence, 72 h; Potency, µM (highest dose often 46.1 µM), usual class: cytotoxic; further: nearly all actives have a fitted effect of over 60% in size
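Parental KB-3-1 viability, qHTS format: 72 h compound exposure, 37 °C; CellTiter-Glo; media-only wells and DMSO plates as controls; concentration-effect fits on corrected data.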
HT1080 IDH1KD tx: kills HT-1080 cells with IDH1 knockdown; Potency, µM (doses to about 46.1 µM), without a hit: at the highest dose activity, negative = toxicity, actives largely listed as cytotoxic; HT-1080 IDH1 knockdown viability, ATP luminescence, 48 h; 2% of 360,000 active;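 further: 0% = DMSO wells and -100% = cell-free medium wells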
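Knockdown cells (IDH1KD HT-1080) received compounds 2 h after plating at 750 cells/well and were kept 48 h at 37 °C in 5% FBS RPMI. A CellTiter-Glo luminescence read gave % activity for curve fitting.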
HT1080-NT tox: kills 2HG-producing HT-1080-NT fibrosarcoma cells. AID 686970. Potency, µM (highest dose often 46.1 µM), without a hit: top-dose activity, negative = less viability, most hits filed as cytotoxic. 1.6% of 360,000 active. HT-1080-NT fibrosarcoma viability, CellTiter-Glo ATP luminescence, 48 h;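 further: NT is the 2HG producing partner of a matched IDH1 knockdown line; 0% = DMSO-treated cells and -100% = media-only wells without cells; nearly all actives have a fitted effect of over 55% in size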
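Compounds were tested in concentration-response format on HT-1080-NT cells for 48 hours at 37 degrees C. Cell viability came from CellTiter-Glo luminescence; curves were classified by r2, response magnitude and activity.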
TDP1 cell CPT: DT40-hTDP1 cell growth loss with CPT | chicken DT40 Tdp1-/-;hTDP1 cells + 20 nM CPT, ATP luminescence, 48 h | Potency, µM (titrated, usually from 46.2 µM), without a hit: at the highest dose activity change, negative = growth inhibition, actives largely listed as inhibitors | 12% of 420,000 active | AID 686979; further: nearly all actives have a fitted effect of over 55% in size
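Cell growth measured by CellTiter-Glo luminescence after a minimum 48 h, 37 C compound exposure with 20 nM CPT in Tdp1-knockout DT40 cells stably expressing hTDP1, seeded 400/well; qHTS titration format.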
DT40 TDP1 no CPT: qHTS for Inhibitors of human tyrosyl-DNA phosphodiesterase 1 (TDP1): qHTS in cells in absence of CPT | DT40 Tdp1-/- hTDP1 cells, no CPT, ATP luminescence, 48 h | AID 686978, 2013 | Potency, µM (titrated, usually from 46.2 µM), for inactives: top-dose activity change, negative = growth inhibition, most hits filed as inhibitors | 15% of 420,000 active; further: nearly all actives have a fitted effect of over 55% in size
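DT40 Tdp1-/-;hTDP1 cells, no CPT (DMSO vehicle only), 400 cells/well; compounds pin-transferred; ≥48 hr, 37 °C; CellTiter-Glo 30 min RT dark, luminescence read.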
Active calls of the source: *; i = inactive; ? = inconclusive; · = no result given; ! = not active in a repeat; [ ] = dose if it differs, or a comment. A selection: hits, their analogues and other compounds. The true share with any hit is near 19%. The call rests on the fitted dose curve; in most records, active means well fitted curve in the direction sought with a large enough effect; inconclusive means small, poorly fitted or top-dose-only effect, or another doubt; inactive means no such curve, though single readings can be large; an effect the other way counts as inactive or inconclusive. Unless noted, on the % scale 0 is the no-effect control and ±100 the full control effect; potency means the concentration at half of the fitted maximal effect.

SMILES	KB-V1 MDR tox	KB-3-1 cytotox	HT1080 IDH1KD tx	HT1080-NT tox	TDP1 cell CPT	DT40 TDP1 no CPT
Cc1cccc(OCc2nc(CC(=O)Nc3ccc(C)c(C)c3)cs2)c1	i	i	·	·	?	18µM*
Cc1c(-c2ccccc2)[nH]n2c(=O)c3c(nc12)CCCC3	21µM*	i	-2%	9%	1%	-5%
CC1(C(=O)Nc2ccc3[nH]ncc3c2)CCN1C(=O)C/C=C/c1ccccc1 (stereo not given)	?	i	1%	-2%	?	18µM*
NC(=O)[C@@H]1CCCN1C(=O)CCN1Cc2ccccc2OC(c2ccccc2F)C1 (stereo not given in full)	·	·	·	·	14%[9.04 µM]	-8%
CCNC(=O)C1(C)CCN(C(=O)c2ccc(OC(F)F)cc2)C1 (stereo not given)	i	i	-5%	-2%	-20%	-14%
CC(=O)c1c(C)[nH]c(C(=O)CSc2nnc(-c3ccccc3)n2Cc2ccc3c(c2)OCO3)c1C	?	i	23µM*	?	?	?
O=C(CSc1nnnn1-c1cccc2ccccc12)Nc1ccc(C(=O)O)cc1	i	i	9%	11%	17%	2%
Nc1ccc(Oc2ccc3nc(-c4ccccc4)c(-c4ccc([N+](=O)[O-])cc4)nc3c2)cc1	i	i	-1%	-1%	16µM*	?
O=C(Nc1nnc(COc2ccc(Cl)cc2)s1)c1cccs1	?	?	20%	10%	15µM*	12µM*
CCOc1ccc(-n2ccnc(SCC(=O)Nc3ccc(OC)cc3OC)c2=O)cc1	?	i	-20%	-19%	21µM*	23µM*
CCOc1ccc(CCNC(=O)c2cc3c(=O)[nH]c4ccc(C)cc4c3s2)cc1OCC	i	i	·	·	4.1µM*	18µM*
COC(=O)[C@@]1(C)[C@H]2C(=O)N(Cc3ccccc3)C(=O)[C@H]2[C@H]2CN=C(SCC(=O)c3ccccc3)N21	i	i	-6%	-5%	?	?
OC(c1ccc(F)cc1)C(CN1CCOCC1)c1ccccc1 (stereo not given)	i	i	5%	2%	-30%	?
COc1ccc(S(=O)(=O)N2CCCC(C(=O)NCc3cccnc3)C2)cc1OC (stereo not given)	i	i	-16%	-9%	-11%	-22%
CCCCCCCCOC(=O)c1c(CSC(=N)N)n(C)c2cc(Br)c(OC(C)=O)cc12	?	i	?	?	6.5µM*	7.3µM*
O=C(OCc1cn([C@H]2CN(Cc3cccs3)[C@@H](c3ccccc3)C[C@@H]2O)nn1)c1ccccc1	i	i	-11%	-1%	18µM*	21µM*
CC1CCCCN1C(=O)CSc1nc2ccccc2n1CC(=O)N1CCc2ccccc21 (stereo not given)	i	i	?	-17%	?	?
N#Cc1cc2cc(Cl)ccc2[nH]c1=O	i	4.6µM*	7%	9%	-7%	-13%
O=C(Nc1ccc(Cl)cc1Cl)c1ccc2c(c1)OCCO2	i	?	-2%	-5%	-21%	-5%
COC(=O)C1(C(=O)OC)c2ccccc2CN(S(=O)(=O)c2ccc(C)cc2)C1CC(C)=O (stereo not given)	i	i	6%	13%	6%	-2%
COc1cc2c(cc1OC)CN(CC(=O)Nc1ccccc1SC)CC2	?	i	-1%	-20%	?	23µM*
C=C(C)C1CC=C(C)/C(=N/NC(=O)c2ccc(NC(=O)CC)cc2)C1 (stereo not given)	15µM*	i	-28%	19%	-4%	-1%
CC(C)(C)NCC(=Cc1ccccc1)C(=O)c1ccccc1	?	5.2µM*	5.8µM*	6.5µM*	2.1µM*	2.1µM*
CCOC(=O)[C@]12CCC=C1N(Cc1cccc3ccccc13)C(=O)[C@H](CC(=O)N1CCOCC1)C2	i	i	-29%	-28%	?	?
O=C1CCCCC1Nc1ccc(Br)cc1 (stereo not given)	i	i	-5%	-6%	-14%	-19%
SMILES	KB-V1 MDR tox	KB-3-1 cytotox	HT1080 IDH1KD tx	HT1080-NT tox	TDP1 cell CPT	DT40 TDP1 no CPT
COC(=O)C(CC(=O)c1ccc(Cl)cc1)c1ccccc1 (stereo not given)	?	i	-2%	2%	?	-29%
COc1ccc(C(=N/O)/C(=N/O)c2ccc(OC)cc2)cc1	i	i	-28%	?	-16%	-1%
COc1ccc(Cl)cc1-n1cc(-c2ccccc2)nc1SCC(=O)Nc1ccc(C)cc1	i	i	·	·	?	18µM*
Cc1ccccc1NC(=O)CSc1c(C(C)C)cnc2c1c(=O)n(C)c(=O)n2C	·	·	·	·	-52%	?
CC(=O)Nc1ccc(NC(=O)CC2Nc3cccc4cccc(c34)NC2=O)cc1 (stereo not given)	i	i	-4%	-4%	-15%	?
COc1ccc(N2CCN(C(=O)Nc3cn(CC(C)C)c(=O)c4ccccc34)CC2)cc1	i	i	·	·	-24%	15µM*
CCCOC(=O)c1c(NC(=O)C(C)Sc2nc(-c3ccccc3)cc(C(F)(F)F)n2)sc(C(=O)N(C)C)c1C (stereo not given)	?	?	·	·	?	15µM*
Cc1ccc(NS(=O)(=O)c2cc(NC(=O)c3cc4c(s3)CCCC4)ccc2C)c(C)c1	3.7µM*	i	-5%	-1%	?	?
O=C(O)/C=C\c1cc2c(cc1[N+](=O)[O-])OCO2	i	i	15%	22%	3%	0%
C/C(=N\NC(=O)c1cc(C)nc2ccccc12)c1ccncc1	?	?	7.3µM*	?	-22%	5%
Fc1cccc(-n2ncc3c2ncn2nc(COc4ccc(Cl)cc4)nc32)c1	·	·	·	·	-4%	-6%
CCC/C(=N\NC(=O)c1ccco1)c1ccc(Cl)s1	i	i	-8%	-9%	-11%	-13%
CC1CCN(S(=O)(=O)c2cc(C(=O)NC3(C)CCS(=O)(=O)C3)ccc2Br)CC1 (stereo not given)	i	i	1%	2%	-6%	10%
CC(O)(c1ccccc1)c1nc(-c2ccc3c(c2)OCO3)cs1 (stereo not given)	i	?	?	?	-14%	-18%
Cc1ccc2c(c1)c1c(n2CC(O)Cn2ccnc2C)C(=O)CCC1 (stereo not given)	i	i	-3%	-16%	?	?
CCn1c(=O)sc2cc(NS(=O)(=O)c3ccc(F)c(C)c3)ccc21	·	·	·	·	10µM*	10µM*
Cc1onc(-c2ccccc2)c1C(=O)Nc1nc(-c2ccc(F)c(F)c2)cs1	i	i	?	-26%	?	26µM*
